Measurements: PubChem BioAssay (NCI)
About 83,000 compounds went through this panel and 20% of them were active in at least one assay; those are over-represented in the sample as a whole.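 48-hour exposure, single concentration, 96-well plates; percent growth endpoint where 0 means no net growth. Active: below 10.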 Calls of active or inactive are those of the source.

Tests used:
Experiment in all cases: NCI-60 one-dose screen, 48 h (100 = growth as untreated, 0 = no growth, -100 = all killed)
[1] = system: SR leukemia; settings: 10 µM
[2] = system: RPMI-8226 leukemia; settings: 10 µM
[3] = system: OVCAR-8 ovarian; settings: 10 µM
[4] = system: OVCAR-5 ovarian; settings: 10 µM
[5] = system: OVCAR-4 ovarian; settings: 10 µM
[6] = system: SK-OV-3 ovarian; settings: 10 µM
[7] = system: IGROV1 ovarian; settings: 10 µM
[8] = system: OVCAR-3 ovarian; settings: 10 µM
[9] = system: HS 578T breast; settings: 10 µM
[10] = system: NCI/ADR-RES ovarian; settings: 10 µM
[11] = system: T-47D breast; settings: 10 µM
[12] = system: BT-549 breast; settings: 10 µM
[13] = system: MDA-MB-435 melanoma; settings: 10 µM
[14] = system: SW-620 colon; settings: 10 µM
[15] = system: MCF7 breast; settings: 10 µM unless noted
[16] = system: HCT-116 colon; settings: 10 µM
[17] = system: HCC-2998 colon; settings: 10 µM
[18] = system: KM12 colon; settings: 10 µM

Measured: growth

C1CNC(C2=NCCN2)=N1
inactive: [1] 96.1% | [2] 109% | [3] 102% | [4] 105% | [5] 105% | [6] 104% | [7] 107% | [8] 94.2% | [9] 101% | [10] 108% | [11] 101% | [12] 111% | [13] 93.4% | [14] 100% | [15] 98.7% | [16] 96.7% | [17] 92.3% | [18] 95.4%

Nc1ccc(CC(=O)O)c(N)c1
inactive: [1] 95.2% | [2] 104% | [3] 106% | [4] 96.1% | [5] 98.6% | [6] 93% | [7] 106% | [8] 97.2% | [9] 96.7% | [10] 96.5% | [11] 117% | [12] 105% | [13] 97.6% | [14] 100% | [15] 99.3% | [16] 103% | [17] 104% | [18] 93.5%

COc1ccc(Oc2c(I)cc(CC(NC(C)=O)C(=O)O)cc2I)cc1 (configuration not stated)
inactive: [1] 83.1% | [2] 74.3% | [3] 83.2% | [4] 91.7% | [5] 89.4% | [6] 105% | [7] 106% | [8] 99% | [9] 95.7% | [10] 62.4% | [11] 74% | [12] 65.1% | [13] 85.1% | [14] 104% | [15] 89.2% | [16] 79.6% | [17] 88% | [18] 113%

CCOC(=O)C(O)C(O)C(=O)OCC (configuration not stated)
inactive: [1] 104% | [2] 110% | [3] 105% | [4] 100% | [5] 110% | [6] 108% | [7] 115% | [8] 107% | [9] 103% | [10] 108% | [11] 98% | [12] 107% | [13] 108% | [14] 101% | [15] 107% | [16] 103% | [17] 111% | [18] 102%

C/C(=N/NC(N)=O)c1ccco1
inactive: [1] 87.3% | [2] 118% | [3] 106% | [4] 100% | [5] 110% | [6] 84.1% | [7] 104% | [8] 104% | [9] 110% | [10] 101% | [11] 83.5% | [12] 102% | [13] 107% | [14] 109% | [15] 98.4% | [16] 101% | [17] 92.1% | [18] 102%

CNS(=O)(=O)c1ccc(Cl)c(Cl)c1
inactive: [1] 78.1% | [2] 136% | [3] 99.2% | [4] 98.5% | [5] 99.8% | [6] 105% | [7] 114% | [8] 123% | [9] 98.9% | [10] 110% | [11] 99.2% | [12] 112% | [13] 98.7% | [14] 104% | [15] 98% | [16] 107% | [17] 118% | [18] 108%

CC(C)=NNc1ccc([N+](=O)[O-])cc1[N+](=O)[O-]
inactive: [1] 90.6% | [2] 68.2% | [3] 100% | [4] 105% | [5] 96.5% | [6] 92.9% | [7] 124% | [8] 104% | [9] 90.5% | [10] 93.4% | [11] 64.9% | [12] 90.9% | [13] 84.2% | [14] 85.7% | [15] 93.7% | [16] 82.5% | [17] 87% | [18] 86.4%

c1ccc(Sc2ccccc2)cc1
inactive: [1] 82.9% | [2] 99.7% | [3] 102% | [4] 104% | [5] 111% | [6] 104% | [7] 117% | [8] 106% | [9] 115% | [10] 112% | [11] 99.6% | [12] 100% | [13] 99.6% | [14] 107% | [15] 97.6% | [16] 110% | [17] 105% | [18] 102%

CCCCCC(C)(CC(=O)O)CC(=O)O
inactive: [1] 94.1% | [2] 119% | [3] 103% | [4] 97.4% | [5] 104% | [6] 114% | [7] 110% | [8] 126% | [9] 107% | [10] 119% | [11] 104% | [12] 113% | [13] 107% | [14] 106% | [15] 90% | [16] 112% | [17] 113% | [18] 115%

COC(=O)/C=C\C(=O)OC
inactive: [1] 103% | [2] 114% | [3] 108% | [4] 116% | [5] 115% | [6] 118% | [7] 113% | [8] 119% | [9] 113% | [10] 111% | [11] 113% | [12] 99.7% | [13] 115% | [14] 105% | [15] 103% | [16] 108% | [17] 103% | [18] 113%

O=[N+]([O-])c1ccc(-c2ncc(-c3ccc(Br)cc3)o2)cc1
inactive: [1] 124% | [2] 78.8% | [3] 109% | [4] 105% | [5] 97.3% | [6] 112% | [7] 100% | [8] 129% | [9] 129% | [10] 104% | [11] 94.7% | [12] 113% | [13] 108% | [14] 93.5% | [15] 87.4% | [16] 91.4% | [17] 88.2% | [18] 119%

C#CC(C(C)C)N(CCO)CCCC (configuration not stated)
inactive: [1] 101% | [2] 101% | [3] 105% | [4] 92.4% | [5] 101% | [6] 106% | [7] 115% | [8] 111% | [9] 102% | [10] 110% | [11] 100% | [12] 112% | [13] 98.6% | [14] 107% | [15] 93.9% | [16] 104% | [17] 111% | [18] 109%

Cc1cccc(C(=O)N(C(C)C)C(C)C)c1
inactive: [1] 110% | [2] 93.1% | [3] 100% | [4] 98% | [5] 104% | [6] 92.4% | [7] 103% | [8] 107% | [9] 90.6% | [10] 102% | [11] 83.9% | [12] 105% | [13] 106% | [14] 96.4% | [15] 98.9% | [16] 94.7% | [17] 109% | [18] 104%

COc1ccc(-c2cc3c(nn2)-c2ccccc2C3=O)cc1
active: [1] -21.8% | [3] -9.96% | [5] -26.1% | [8] -49.3% | [14] 4.15%
inactive: [2] 27.2% | [4] 83.7% | [6] 102% | [7] 61.6% | [9] 103% | [10] 60.9% | [11] 77.5% | [12] 89.7% | [13] 10.4% | [15] 16.2% | [16] 32% | [17] 34.5% | [18] 37.1%

Cc1ccc(CCCC(=O)O)c(C)c1
inactive: [1] 96.7% | [2] 97.8% | [3] 97.4% | [4] 94.5% | [5] 97.6% | [6] 97.7% | [7] 108% | [8] 108% | [9] 108% | [10] 107% | [11] 95.2% | [12] 101% | [13] 100% | [14] 99.7% | [15] 105% | [16] 103% | [17] 118% | [18] 107%

CC1CC(O)C2C3(C)CCCC2(COC3=O)C12CCC1(CCOC1=O)O2 (configuration not stated)
inactive: [1] 114% | [2] 117% | [3] 127% | [4] 104% | [5] 103% | [6] 105% | [7] 113% | [8] 110% | [9] 99% | [10] 111% | [11] 102% | [12] 96.1% | [13] 101% | [14] 102% | [15] 103% | [16] 97.4% | [17] 122% | [18] 107%

C=CCNC(=O)c1ccc(OC)cc1
inactive: [1] 110% | [2] 92.4% | [3] 107% | [4] 103% | [5] 134% | [6] 116% | [7] 96.2% | [8] 121% | [9] 221% | [10] 101% | [11] 103% | [12] 106% | [13] 109% | [14] 126% | [15] 95.2% | [16] 105% | [17] 93.3% | [18] 122%

COC(=O)C(O)c1ccccc1 (configuration not stated)
inactive: [1] 108% | [2] 111% | [3] 108% | [4] 97.6% | [5] 113% | [6] 105% | [7] 123% | [8] 104% | [9] 125% | [10] 110% | [11] 107% | [12] 109% | [13] 107% | [14] 111% | [15] 99.3% | [16] 97.7% | [17] 104% | [18] 106%

CC(=Nc1ccccc1)C1=C(O)C(Cc2cccc(F)c2)NC1=O (configuration not stated)
inactive: [4] 25.6% | [5] 36.4% | [7] 13.8% | [9] 45.6% | [11] 72.6% | [14] 26.8% | [15] 20.9% | [17] 26.9%
active: [1] 0.385% | [2] 9.85% | [3] 1.8% | [6] 4.34% | [8] -36.1% | [10] 7.11% | [12] -20.2% | [13] -46.2% | [16] 7.22% | [18] -3.04%
